Assay outcomes (PubChem BioAssay)
Gal4-VP16 FLuc = Gal4-VP16 reporter inhibition counter-screen; Drosophila S2 Gal4-VP16 UAS-luciferase, luminescence, 20 h; Potency, µM (top dose mostly 53.6 µM), without a hit: at the top dose activity, negative = inhibition, usual class: inhibitors; 310,000 tested, 3.5% active; AID 2546;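 further: Gal4-VP16 expression switched on by copper sulfate through the metallothionein promoter; on the % scale 0 is the no-effect control and ±100 the full control effect; nearly all actives have a fitted effect of over 50% in size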
KB-3-1 cytotox = kills parental KB-3-1 adenocarcinoma cells; AID 1347075; Potency, µM (top dose mostly 46.1 µM), hits mostly cytotoxic; KB-3-1 viability, CellTiter-Glo ATP luminescence, 72 h; 400,000 tested, 1.4% active; further: on the % scale 0 is the no-effect control and ±100 the full control effect; nearly all actives have a fitted effect of over 60% in size
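KB-3-1 cells, DMEM (no phenol red) + 10% FBS; compound by pin transfer, 72 h, 37 °C. Readout: CellTiter-Glo luminescence after 10 min. Data normalized, curve-fitted.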
RORgamma inh = ROR gamma (mouse) transcription inhibition; P51450; Drosophila S2 Gal4-RORgamma UAS-luciferase reporter, 20 h; Potency, µM (series often up to 53.6 µM), for inactives: at the top dose activity change, negative = inhibition, actives largely listed as inhibitors; 310,000 tested, 5.4% active; further: on the % scale 0 is the no-effect control and ±100 the full control effect; nearly all actives have a fitted effect of over 60% in size
Target sequence (P51450 whole entry, looked up, the tested form may be a part): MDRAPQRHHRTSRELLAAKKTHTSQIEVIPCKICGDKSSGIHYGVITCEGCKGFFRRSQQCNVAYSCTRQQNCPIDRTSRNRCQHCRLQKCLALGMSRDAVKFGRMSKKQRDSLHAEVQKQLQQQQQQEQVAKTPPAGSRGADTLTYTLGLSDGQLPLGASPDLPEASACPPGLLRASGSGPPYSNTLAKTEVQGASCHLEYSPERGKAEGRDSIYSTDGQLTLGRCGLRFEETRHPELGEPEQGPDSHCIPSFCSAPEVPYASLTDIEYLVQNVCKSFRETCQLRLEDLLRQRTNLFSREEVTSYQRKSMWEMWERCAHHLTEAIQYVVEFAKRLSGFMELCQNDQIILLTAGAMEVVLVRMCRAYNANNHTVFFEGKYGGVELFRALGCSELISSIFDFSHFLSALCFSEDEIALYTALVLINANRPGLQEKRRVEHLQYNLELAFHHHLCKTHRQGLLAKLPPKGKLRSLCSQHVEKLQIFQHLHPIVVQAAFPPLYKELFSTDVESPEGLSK
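In this cell-based reporter format, copper sulfate (700 uM final) drives Gal4–ROR gamma fusion expression from a metallothionein promoter in Drosophila Schneider cells; compounds preincubated 1 hr, reporter read after 20 hr at ambient temperature.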
SW480 rerep = inducers of DNA re-replication in SW480 colon cancer cells. Potency, µM (series often up to 46.1 µM), for the others: top-dose re-replication activation, most hits filed as activators. 340,000 tested, 1.8% active. SW480 DNA re-replication, Hoechst DNA content imaging, 48 h; further: % of control where 0% means no effect; nearly all actives have a fitted effect of over 55% in size
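Hoechst fluorescence of nuclei (405 nm excitation, 500-530 nm emission) measured by plate-scanning imager after 48 hr compound exposure at 37 C; re-replication scored as increased number of nuclei with elevated intensity.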
KB-V1 cytotox = KB-V1 MDR subline cytotoxicity; KB-V1 MDR cells viability, CellTiter-Glo, 72 h; Potency, µM (doses to about 46.1 µM), hits mostly cytotoxic; 400,000 tested, 3.4% active; AID 1347076; further: on the % scale 0 is the no-effect control and ±100 the full control effect; nearly all actives have a fitted effect of over 60% in size
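Potencies derive from concentration-effect curves fitted to normalized luminescence (CellTiter-Glo) of KB-V1 cells treated for 72 h at 37 degrees C in phenol-red-free DMEM containing 10% FBS.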
MCF10A rereplic = inducers of DNA re-replication in MCF 10A breast cells. MCF 10A DNA re-replication, Hoechst nuclear intensity, 48 h. Potency, µM (titrated, usually from 46.1 µM), without a hit: at the highest dose activity, positive = re-replication, most hits filed as activators. 350,000 tested, 2.9% active; further: % of control where 0% means no effect; nearly all actives have a fitted effect of over 50% in size
An asterisk follows results filed as active; i = inactive; u = inconclusive; x = not tested or not shown; ! = repeats disagree; [ ] = remark or other dose. The list is not random: actives were taken first. Their share in the collection is about 10%. The call rests on the fitted dose curve; in most records, active means well fitted curve in the direction sought with a large enough effect; inconclusive means small, poorly fitted or top-dose-only effect, or another doubt; inactive means no such curve, though single readings can be large; an effect the other way counts as inactive or inconclusive. Potency means the concentration at half of the fitted maximal effect.

SMILES | Gal4-VP16 FLuc | KB-3-1 cytotox | RORgamma inh | SW480 rerep | KB-V1 cytotox | MCF10A rereplic
CCN(CCC(=O)Nc1ccc(Br)c(C)c1)Cc1ccccc1 | 2.6% | u | -16.0% | 1.7% | u | -0.9%
O=C(Cc1cccc2ccccc12)NNC(=O)Nc1cccc(Cl)c1 | u | i | u | 0.2% | i | u
CC(C)c1ccc(NC(=O)Cn2cc(S(=O)(=O)Cc3cccc(Cl)c3)c3ccccc32)cc1 | x | i | x | x | i | x
CCOC(=O)C1CCN(C(=O)C(CC)c2ccccc2)CC1 (stereo unspecified) | 1.9%[10 µM] | i | 4.2% | 18.4µM* | i | -2.4%
O=C(Nc1ccccc1)N1CCCC(c2nc(-c3cccs3)no2)C1 (stereo unspecified) | -0.1% | i | u | -4.2% | 11.6µM* | -0.1%
Cc1ccc(/C=N/n2c(-c3ccco3)n[nH]c2=S)cc1 | u | i | 7.08µM* | -12.3% | i | 0.5%
O=[N+]([O-])c1cc2c(cc1/C=N/n1c(-c3ccccc3)n[nH]c1=S)OCO2 | u | i | 5.62µM* | -6.0% | i | 4.4%
Cc1c(N)c(C(C)(C)C)cc(C(C)(C)C)c1[N+](=O)[O-] | 3.6% | i | 3.9% | -66.1% | i | 18.4µM*
COc1ccc(C2c3c(oc4cc(C)cc(C)c4c3=O)C(=O)N2Cc2ccco2)cc1OC (stereo unspecified) | x | i | x | x | u | x
NC(=O)C1CCN(C(=S)NCCc2ccccc2)CC1 | 8.2% | i | -28.6% | -0.9% | i | 0.9%
Cc1nn(-c2ccccc2)c(-n2cccc2)c1C(=O)N1CCN(c2ccccc2)CC1 | x | i | x | x | i | x
O=C(N/N=C/c1c(-c2ccccc2)[nH]c2ccccc12)c1cccnc1 | -19.1% | u | 16.7% | 23.1µM* | i | u
Cc1cccc2cc(C#N)c(NCc3ccccc3)nc12 | 7.08µM* | i | 5.62µM* | u | i | 23.1µM*
C#CCOC(=O)NC(/C=C/CCCC)c1ccccc1 (stereo unspecified) | 16.0% | x | 3.7% | x | x | x
CC(C)[C@@H](CC(=O)N[C@@H]1CCNC[C@H]1C(=O)N[C@H](CC(=O)N[C@@H](CCC(=O)O)CC(=O)O)Cc1ccccc1)NC(=O)C[C@H](Cc1c[nH]c2ccccc12)NC(=O)[C@@H]1CNCC[C@H]1N | -9.6% | x | 6.8% | x | x | x
CC1(C(=O)NS(=O)(=O)c2cccc(OC(F)F)c2)CCN1C(=O)c1ccco1 (stereo unspecified) | x | i | x | x | i | x
S=c1nc[nH]c2c1sc1nc(-c3ccccc3)c3c(c12)CCCC3 | 10µM* | i | 15.8µM* | 1.0% | i | u
COc1cccc(OC)c1C(=O)Nc1sc2c(c1C(N)=O)CCN(Cc1ccccc1)C2 | -6.3% | i | 14.4% | -1.2% | i | 2.5%
CCOc1ccc(Cc2n[nH]c(=S)n2Cc2ccccc2)cc1 | -21.3% | i | 4.47µM* | 3.1% | i | -6.9%
CC(=O)O[C@H]1C(=O)[C@@]2(C)C([C@H](OC(=O)c3ccccc3)[C@]3(O)C[C@H](OC(=O)[C@H](O)[C@@H](NC(=O)c4ccccc4)c4ccccc4)C(C)=C1C3(C)C)[C@]1(OC(C)=O)CO[C@@H]1C[C@H]2O (stereo partly specified) | 20µM* | 0.058µM* | u | 2.06µM* | u | u
CCOC(=O)C1CCCN(C(=O)C2CCN(S(=O)(=O)c3c(C)noc3/C=C/c3ccc(C)cc3)CC2)C1 (stereo unspecified) | x | i | x | x | i | x
Cc1ccc(S(=O)(=O)Nc2cc(S(=O)(=O)c3ccc(C)cc3)c(O)c3cccnc23)cc1 | 12.8% | x | -15.7% | x | x | x
Cn1c(SCC(=O)N(Cc2ccccc2)C(C)(C)C)nc2ccccc21 | -22.3% | i | u | u | 20.6µM* | u
S=c1[nH]nc(-c2ccncc2)n1Cc1ccccc1 | -19.8% | i | 12.6µM* | 4.5% | i | -4.5%
O=C(Nc1cccc(C(F)(F)F)c1)C1CCCN(c2ncccn2)C1 (stereo unspecified) | -10.6% | i | 14.5% | -2.9% | 16.4µM* | -4.0%
SMILES | Gal4-VP16 FLuc | KB-3-1 cytotox | RORgamma inh | SW480 rerep | KB-V1 cytotox | MCF10A rereplic
COC(=O)c1c(C)[nH]c(C(=O)C(C)OC(=O)C2=NNC(=O)CC2)c1C (stereo unspecified) | -8.2% | u | -1.9% | -9.3% | 5.8µM* | -0.9%
CCN(CC)C(=S)SCC(=O)Nc1nc(-c2ccccc2)c(-c2ccccc2)o1 | 8.91µM* | u | 4.47µM* | -3.8% | i | 14.5%
COc1ccc(Br)cc1CN1CCC(N2CCCC2)CC1 | -11.2% | i | 15.7% | u | i | 23.1µM*
Cc1cccc(CS(=O)(=O)c2ncc(Cl)c(C(=O)Nc3c(C)cccc3C)n2)c1 | 8.91µM* | u | u | u | u | u
COc1ccc(/C=C/c2nc3cc(-c4ccccc4)ccc3o2)cc1O | u | u | 31.6µM* | 18.4µM* | u | 5.8µM*
O=C(C[N+]1(CCc2ccccc2)CCOCC1)c1cccc([N+](=O)[O-])c1 | x | i | x | x | i | x
O=C(Oc1ccnc2cc(Cl)ccc12)N1CCCCCC1 | 12.6µM* | i | 3.5% | -1.3% | i | -5.5%
COc1ccc(Nc2ncc(C(=O)Nc3cccc(OC)c3)c3ccccc23)cc1 | x | i | x | x | i | x
COc1cccc(-c2nc(SCC(=O)NC3CCCC3)c(-c3ccccc3)[nH]2)c1 | x | i | x | x | i | x
Cc1cc(NC(=O)CSc2nc3c(sc4ccccc43)c(=O)n2CCCN2CCOCC2)n[nH]1 | -20.1% | 13µM* | -13.2% | 7.31µM* | i | u
Cc1ccc(S(=O)(=O)/C=C\C#N)cc1 | 0.562µM* | x | 0.631µM* | x | x | x
c1ccc2c(c1)CC(N1CCN(c3cccc4c3OCCO4)CC1)C2 | 0.5% | x | -11.4% | x | x | x
O=C(Cn1ncc2c3ccccc3n(Cc3cccc(Cl)c3)c2c1=O)Nc1ccc(F)cc1F | x | i | x | x | i | x
Cc1cc2oc(=O)cc(C)c2c2occ(-c3ccc(Cl)cc3)c12 | x | i | x | x | i | x
O=C(c1cc(C(F)(F)F)cc(C(F)(F)F)c1)N1CCC2(CCCN(Cc3ccccc3)C2)CC1 | 7.3% | x | 0.6% | x | x | x
CCOC(=O)C1(Cc2ccccc2)CCN(Cc2ccc(C)s2)CC1 | -4.2% | i | 13.4% | 0.2% | u | u
COc1ccc2oc(=N)c(C(=O)Nc3ccccc3Cl)cc2c1 | -13.1% | i | -37.9% | -6.1% | i | -0.8%
COc1ccccc1NC(=O)C1=C(C)Nc2nc(SCc3ccccc3)nn2C1c1cccnc1 (stereo unspecified) | x | i | x | x | i | x
CC(C)N(C(=O)N1CCN(c2ccnc3cc(Cl)ccc23)CC1)C(C)C | -0.3% | i | 19.0% | 9.6% | u | 16.4µM*
O=C1OC(Nc2ncccn2)c2ccccc21 (stereo unspecified) | 1.0% | i | -6.0% | 0.1% | i | 1.2%
Cc1cc(C(=O)N/N=C/c2cccc([N+](=O)[O-])c2O)n[nH]1 | u | i | 12.6µM* | -70.6% | i | -0.8%
Cc1nn(C)c2c1c(C(F)(F)F)cc(=O)n2C(C)C(=O)N1CCN(c2ccccc2)CC1 (stereo unspecified) | x | u | x | x | i | x
